Laboratory results reported in PubChem BioAssay (NCATS).
Where “and” joins values, the source holds several entries; their conditions need not be identical. Equal entries are not always repeated. Inconclusive results are not listed. A number with no mark means an inactive call. The call rests on the fitted dose curve; in most records, active means well fitted cell-killing curve with a large enough effect; inconclusive means small, poorly fitted or top-dose-only effect, or effect the other way; inactive means flat fitted curve, though single readings scatter.

Experiment: qHTS assay for cell viability of HEK293 cells (AID 743288); further: nearly all actives have a fitted effect of over 50% in size
Conditions: ATP luminescence (CellTiter-Glo), 18 h, hits give low values
Description: National Center for Advancing Translational Sciences [NCATS]
NIH Chemical Genomics Center [NCGC]
U.S. Environmental Protection Agency [EPA]
National Institutes of Environmental Health Sciences [NIEHS]
National Toxicology Program [NTP]
U.S. Food and Drug Administration [FDA]
The CellTiter-Glo Luminescent Cell Viability Assay (Promega, Madison, WI) is a homogeneous method to determine the number of viable cells in culture based on quantitation of the ATP present, which signals the presence of metabolically active cells. This cell viability assay was used to screen environmental chemicals in the Hek293 cell line.
Tox21 Assay Protocol Summary:
Cell viability after compound treatment was measured using a luciferase-coupled ATP quantitation assay (CellTiter-Glo viability assay, Promega, Madison, WI) in parental HEK293 cells. Total intracellular ATP content corresponds to the number of metabolically competent cells after compound treatment. The cells were dispensed at 2,000 cells/5 uL/well in 1,536-well white/solid bottom assay plates using a Flying Reagent Dispenser (Aurora Discovery, San Diego, CA). The cells were incubated a minimum of 5 h at 37 C, followed by the addition of 23 nL of compounds dissolved in DMSO, positive controls or DMSO only using a pintool work station (Kalypsys, San Diego, CA). The assay plates were incubated for 18 h at 37 C, followed by the addition of 5 uL/well of CellTiter-Glo reagent. After 30 min incubation at room temperature, the luminescence intensity of the plates was measured using a ViewLux plate reader (PerkinElmer, Shelton, CT).
On the % scale 0 is the no-effect control and ±100 the full control effect.

Row | Compound | max response
1 | Cc1ccc2c(C)cccc2c1 | 11.2%
2 | CCCC[N+](=O)[O-] | -6.09%
3 | CCCCC(CC)COC(=O)c1ccc(C(=O)OCC(CC)CCCC)c(C(=O)OCC(CC)CCCC)c1 (stereo not given) | -4.51%
4 | C=CCc1cc(OC)c2c(c1)OCO2 | -6.53%
5 | ClCc1ccccc1 | -10.4%
6 | CC(C)C#N | 0.536%
7 | CN(C)N=O | -0.309%
8 | O=[N+]([O-])c1ccc(Cl)cc1 | 7.34% and -5.17%
9 | CCOP(=S)(OCC)Oc1nc(Cl)c(Cl)cc1Cl | -7.97% [middle of 4 runs]
10 | C=CC(=O)OCCN(C)C | -6.86%
11 | COc1c(C(C)(C)C)cc([N+](=O)[O-])c(C)c1[N+](=O)[O-] | -7.25%
12 | O=C(O)c1cc(Cl)ccc1Cl | -1.88%
13 | Oc1ccc(Cl)c(Cl)c1Cl | -4.77%
14 | Oc1cccc(Cl)c1 | 0.616%
15 | Cc1ccc2c(c1N)C(=O)c1ccccc1C2=O | -21.2% and -23%
16 | Cc1cccc(N)c1C | -7.16%
17 | Nc1cc(Cl)ccc1O | -15.2%
18 | O=[N+]([O-])c1cccc(CCl)c1 | -20.5%
19 | Cc1ccccc1[N+](=O)[O-] | 6.42%
20 | CC(C)(C)c1ccccc1O | -7.55% and -11.9%

Row | Compound | max response
21 | CCCCOCC1CO1 (stereo not given) | -19.5%
22 | Oc1c(Cl)c(Cl)cc(Cl)c1Cl | 1.93%
23 | ClC(Cl)(Cl)C(Cl)(Cl)Cl | 3.22%
24 | Nc1ccc2ccccc2c1 | 3.26%
25 | Brc1cccc(-c2ccccc2)c1 | 8.7%
26 | Cc1ccc([N+](=O)[O-])cc1 | 0.535%
27 | C=CC(=O)OCCO | -1.05%
28 | C=C(C)CCl | -1.82%
29 | Cc1ccc(N)cc1N | 6.42% and -0.208%
30 | CN(C)C(=O)Nc1ccc(Cl)cc1 | 10.7% and -3.59%
31 | Cc1ccc(N)c(C)c1 | 1.36%
32 | CCN(N=O)C(N)=O | 9%
33 | N#CCc1ccccc1 | -1.92%
34 | CCCN(CCC)c1c([N+](=O)[O-])cc(C(F)(F)F)cc1[N+](=O)[O-] | 12.8% and -6.09%
35 | CCCBr | -3.65%
36 | ClCC(Cl)CCl | -3.69% and -5.22%
37 | CCCCCCCCCCCCCl | -0.903%
38 | O=[N+]([O-])c1cc(Cl)c(Cl)c(Cl)c1 | -14.7%
39 | Cc1ccc(N=C=O)cc1N=C=O | -9.26% and -8.71%
40 | CCCCOC(=O)c1ccccc1N | -7.97%
